# In PMC11006913:
# Positions count from the first letter of the chain named.
# Key:
# Assay in all cases: PBM; 200 nM protein, PBS
# Conditions in all cases: dsDNA, one strand shown
# [1] = target: T1, SIX6 (Homo sapiens, UniProt O95475 114-200, L167I)
# T1 sequence: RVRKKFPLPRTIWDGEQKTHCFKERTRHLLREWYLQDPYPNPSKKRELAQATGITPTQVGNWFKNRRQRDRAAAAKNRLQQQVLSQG
# [2] = target: T2, SIX6 (Homo sapiens, UniProt O95475 114-200, L143V)
# T2 sequence: T1 sequence with L30V, I54L
# [3] = target: T3, SIX6 (Homo sapiens, UniProt O95475 114-200, H141N)
# T3 sequence: T1 sequence with H28N, I54L
# [4] = target: T4, SIX6 (Homo sapiens, UniProt O95475 114-200, T165P)
# T4 sequence: T1 sequence with T52P, I54L
# [5] = target: T5, SIX6 (Homo sapiens, UniProt O95475 114-200, L167M)
# T5 sequence: T1 sequence with I54M
# [6] = target: T6, SIX6 (Homo sapiens, UniProt O95475 114-200, L143M)
# T6 sequence: T1 sequence with L30M, I54L
# [7] = target: T7, SIX6 (Homo sapiens, UniProt O95475 114-200, L143I)
# T7 sequence: T1 sequence with L30I, I54L
# [8] = target: T8, SIX6 (Homo sapiens, UniProt O95475 114-200, T165G)
# T8 sequence: T1 sequence with T52G, I54L
# [9] = target: T9, SIX6 (Homo sapiens, UniProt O95475 114-200, T139Q)
# T9 sequence: T1 sequence with T26Q, I54L
# [10] = target: T10, SIX6 (Homo sapiens, UniProt O95475 114-200, T165A)
# T10 sequence: T1 sequence with T52A, I54L
# [11] = target: T11, SIX6 (Homo sapiens, UniProt O95475 114-200, L167V)
# T11 sequence: T1 sequence with I54V
# [12] = target: T12, SIX6 (Homo sapiens, UniProt O95475 114-200)
# T12 sequence: T1 sequence with I54L
# [13] = target: T13, SIX6 (Homo sapiens, UniProt O95475 114-200, T165I)
# T13 sequence: T1 sequence with T52I, I54L
Sequence,binding signal [1],binding signal [2],binding signal [3],binding signal [4],binding signal [5],binding signal [6],binding signal [7],binding signal [8],binding signal [9],binding signal [10],binding signal [11],binding signal [12],binding signal [13]
ATACACCA,"10.4 upbm affinity estimate (log intensity, higher = more binding, comparable within an allelic series)","10.1 upbm affinity estimate (log intensity, higher = more binding, comparable within an allelic series)","10.6 upbm affinity estimate (log intensity, higher = more binding, comparable within an allelic series)","9.67 upbm affinity estimate (log intensity, higher = more binding, comparable within an allelic series)","10.2 upbm affinity estimate (log intensity, higher = more binding, comparable within an allelic series)","10.4 upbm affinity estimate (log intensity, higher = more binding, comparable within an allelic series)","10.2 upbm affinity estimate (log intensity, higher = more binding, comparable within an allelic series)","10.8 upbm affinity estimate (log intensity, higher = more binding, comparable within an allelic series)","10.8 upbm affinity estimate (log intensity, higher = more binding, comparable within an allelic series)","10.6 upbm affinity estimate (log intensity, higher = more binding, comparable within an allelic series)","10.2 upbm affinity estimate (log intensity, higher = more binding, comparable within an allelic series)","10.5 upbm affinity estimate (log intensity, higher = more binding, comparable within an allelic series)","10.5 upbm affinity estimate (log intensity, higher = more binding, comparable within an allelic series)"
ATGATACC,"11.6 upbm affinity estimate (log intensity, higher = more binding, comparable within an allelic series)","10.5 upbm affinity estimate (log intensity, higher = more binding, comparable within an allelic series)","11.6 upbm affinity estimate (log intensity, higher = more binding, comparable within an allelic series)","9.82 upbm affinity estimate (log intensity, higher = more binding, comparable within an allelic series)","11 upbm affinity estimate (log intensity, higher = more binding, comparable within an allelic series)","11.3 upbm affinity estimate (log intensity, higher = more binding, comparable within an allelic series)","10.6 upbm affinity estimate (log intensity, higher = more binding, comparable within an allelic series)","11.7 upbm affinity estimate (log intensity, higher = more binding, comparable within an allelic series)","11.5 upbm affinity estimate (log intensity, higher = more binding, comparable within an allelic series)","11.6 upbm affinity estimate (log intensity, higher = more binding, comparable within an allelic series)","11.4 upbm affinity estimate (log intensity, higher = more binding, comparable within an allelic series)","11.4 upbm affinity estimate (log intensity, higher = more binding, comparable within an allelic series)","11.3 upbm affinity estimate (log intensity, higher = more binding, comparable within an allelic series)"
AGCGGGCC,"9.04 upbm affinity estimate (log intensity, higher = more binding, comparable within an allelic series)","8.92 upbm affinity estimate (log intensity, higher = more binding, comparable within an allelic series)","8.88 upbm affinity estimate (log intensity, higher = more binding, comparable within an allelic series)","8.96 upbm affinity estimate (log intensity, higher = more binding, comparable within an allelic series)","8.96 upbm affinity estimate (log intensity, higher = more binding, comparable within an allelic series)","8.83 upbm affinity estimate (log intensity, higher = more binding, comparable within an allelic series)","8.88 upbm affinity estimate (log intensity, higher = more binding, comparable within an allelic series)","8.84 upbm affinity estimate (log intensity, higher = more binding, comparable within an allelic series)","9.03 upbm affinity estimate (log intensity, higher = more binding, comparable within an allelic series)","8.98 upbm affinity estimate (log intensity, higher = more binding, comparable within an allelic series)","8.99 upbm affinity estimate (log intensity, higher = more binding, comparable within an allelic series)","8.89 upbm affinity estimate (log intensity, higher = more binding, comparable within an allelic series)","8.98 upbm affinity estimate (log intensity, higher = more binding, comparable within an allelic series)"
CCCCGCAG,"9.03 upbm affinity estimate (log intensity, higher = more binding, comparable within an allelic series)","8.85 upbm affinity estimate (log intensity, higher = more binding, comparable within an allelic series)","9.03 upbm affinity estimate (log intensity, higher = more binding, comparable within an allelic series)","8.95 upbm affinity estimate (log intensity, higher = more binding, comparable within an allelic series)","9 upbm affinity estimate (log intensity, higher = more binding, comparable within an allelic series)","8.92 upbm affinity estimate (log intensity, higher = more binding, comparable within an allelic series)","8.95 upbm affinity estimate (log intensity, higher = more binding, comparable within an allelic series)","9.04 upbm affinity estimate (log intensity, higher = more binding, comparable within an allelic series)","8.99 upbm affinity estimate (log intensity, higher = more binding, comparable within an allelic series)","8.96 upbm affinity estimate (log intensity, higher = more binding, comparable within an allelic series)","8.93 upbm affinity estimate (log intensity, higher = more binding, comparable within an allelic series)","8.96 upbm affinity estimate (log intensity, higher = more binding, comparable within an allelic series)","8.97 upbm affinity estimate (log intensity, higher = more binding, comparable within an allelic series)"
CCGGCGCC,"8.8 upbm affinity estimate (log intensity, higher = more binding, comparable within an allelic series)","8.98 upbm affinity estimate (log intensity, higher = more binding, comparable within an allelic series)","8.96 upbm affinity estimate (log intensity, higher = more binding, comparable within an allelic series)","9.05 upbm affinity estimate (log intensity, higher = more binding, comparable within an allelic series)","9 upbm affinity estimate (log intensity, higher = more binding, comparable within an allelic series)","8.85 upbm affinity estimate (log intensity, higher = more binding, comparable within an allelic series)","9.03 upbm affinity estimate (log intensity, higher = more binding, comparable within an allelic series)","8.96 upbm affinity estimate (log intensity, higher = more binding, comparable within an allelic series)","8.96 upbm affinity estimate (log intensity, higher = more binding, comparable within an allelic series)","8.98 upbm affinity estimate (log intensity, higher = more binding, comparable within an allelic series)","8.96 upbm affinity estimate (log intensity, higher = more binding, comparable within an allelic series)","9.02 upbm affinity estimate (log intensity, higher = more binding, comparable within an allelic series)","8.9 upbm affinity estimate (log intensity, higher = more binding, comparable within an allelic series)"
AGGTATCA,"11.7 upbm affinity estimate (log intensity, higher = more binding, comparable within an allelic series)","10.6 upbm affinity estimate (log intensity, higher = more binding, comparable within an allelic series)","11.8 upbm affinity estimate (log intensity, higher = more binding, comparable within an allelic series)","9.9 upbm affinity estimate (log intensity, higher = more binding, comparable within an allelic series)","11 upbm affinity estimate (log intensity, higher = more binding, comparable within an allelic series)","11.4 upbm affinity estimate (log intensity, higher = more binding, comparable within an allelic series)","10.7 upbm affinity estimate (log intensity, higher = more binding, comparable within an allelic series)","11.8 upbm affinity estimate (log intensity, higher = more binding, comparable within an allelic series)","11.6 upbm affinity estimate (log intensity, higher = more binding, comparable within an allelic series)","11.7 upbm affinity estimate (log intensity, higher = more binding, comparable within an allelic series)","11.5 upbm affinity estimate (log intensity, higher = more binding, comparable within an allelic series)","11.4 upbm affinity estimate (log intensity, higher = more binding, comparable within an allelic series)","11.5 upbm affinity estimate (log intensity, higher = more binding, comparable within an allelic series)"
